# Several values for one entry are separate records, joined by “and”; a condition that tells them apart may be missing. Equal entries are not always repeated. Records with an inconclusive call do not appear. More than one record can exist for a structure, and the calls need not agree. Values without a mark were called inactive. Activity calls are given as the source filed them. Calls follow the shape of the dose curve; as a rule, active = well fitted curve in the direction sought with a large enough effect; inconclusive = small, poorly fitted or top-dose-only effect, or another doubt; inactive = no such curve, though single readings can be large; an effect the other way counts as inactive or inconclusive.
# Key:
# CRL-7250 = normal cell line; experiment: Cytotoxic Profiling of Annotated Libraries Using Quantitative High-Throughput Screening (AID 1296008); settings: Five cell lines viability, CellTiter-Glo ATP luminescence, 48-72 h; max response: hits give low values; also: nearly all actives have a fitted effect of over 60% in size
# Summary of the method: (§1)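 Compounds were pin-transferred onto cells and incubated 48 or 72 hr at 37 degree Celsius, 95% humidity. CellTiter-Glo was added, plates sat 10 min at room temperature, then ATP-coupled luminescence was imaged as the viability read-out.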
# HEK293 = experiment: as above; settings: Five cell lines viability, CellTiter-Glo ATP luminescence, 48-72 h; max response: hits give low values
# Summary of the method: as §1
# HaCat [1] = experiment: as above; settings: Five cell lines viability, CellTiter-Glo ATP luminescence, 48-72 h; max response: hits give low values
# Summary of the method: as §1
# KB-3-1 = experiment: as above; settings: Five cell lines viability, CellTiter-Glo ATP luminescence, 48-72 h; max response: hits give low values
# Summary of the method: as §1
# NIH3T3 [2] = experiment: as above; settings: Five cell lines viability, CellTiter-Glo ATP luminescence, 48-72 h; max response: hits give low values
# Summary of the method: as §1
# MCC-13 = experiment: qHTS assay to identify novel small-molecules to repurpose for Merkel cell carcinoma treatment (AID 1296009); settings: MCC and control cell lines, CellTiter-Glo viability, 72 h; series mostly up to 46 µM; also: nearly all actives have a fitted effect of over 60% in size
# Summary of the method: (§2)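 Viability readout: ATP luminescence (CellTiter-Glo) after 72 hr drug exposure at 37 degree celsius. Dose-response format was 8 points for NPC and 11 points for MIPE; data normalized to in-plate controls.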
# MCC-26 = experiment: as above; settings: MCC and control cell lines, CellTiter-Glo viability, 72 h; series mostly up to 46 µM
# Summary of the method: as §2
# MKL-2 = experiment: as above; settings: MCC and control cell lines, CellTiter-Glo viability, 72 h; series mostly up to 46 µM
# Summary of the method: as §2
# UISO = experiment: as above; settings: MCC and control cell lines, CellTiter-Glo viability, 72 h; series mostly up to 46 µM
# Summary of the method: as §2
# WaGa = experiment: as above; settings: MCC and control cell lines, CellTiter-Glo viability, 72 h; series mostly up to 46 µM
# Summary of the method: as §2
# C33A = experiment: Primary qHTS to identify gynecologic anti-cancer compounds using libraries of approved drugs and bioactive compounds (AID 1345084); settings: Gynecologic cancer cell panel viability, ATPlite luminescence, 48 h; series mostly up to 57.5 µM; also: nearly all actives have a fitted effect of over 55% in size
# Summary of the method: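 Cells, 1,000 per well, were allowed to settle for 16 h at 37 C before compound addition. Five concentrations were tested for 48 h, and viability was read by ATPlite luminescence after 15 min at room temperature.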
# HACAT [3] = experiment: qHTS assay to identify novel small-molecules to repurpose for Merkel cell carcinoma treatment (AID 1296009); settings: MCC and control cell lines, CellTiter-Glo viability, 72 h; at 44.8 µM (top of the series) unless noted; also: nearly all actives have a fitted effect of over 60% in size
# Summary of the method: as §2
# MKL-1 = experiment: as above; settings: MCC and control cell lines, CellTiter-Glo viability, 72 h; series mostly up to 46 µM
# Summary of the method: as §2
# NIH3T3 [4] = experiment: as above; settings: MCC and control cell lines, CellTiter-Glo viability, 72 h; at 44.8 µM (top of the series) unless noted
# Summary of the method: as §2
# HEK293T = experiment: as above; settings: MCC and control cell lines, CellTiter-Glo viability, 72 h; at 44.8 µM (top of the series) unless noted
# Summary of the method: as §2
# % is scaled to controls: 0 for no effect and ±100 for the full control effect; potency is read from the fitted curve at half-maximal effect.
smiles,measurement,setting,value
Cc1[nH]nc2ccc(-c3cncc(OC[C@@H](N)Cc4c[nH]c5ccccc45)c3)cc12,Potency,CRL-7250,935 nM (active) and 2.06 µM (active)
same,Potency,HEK293,132 nM (active) and 103 nM (active)
same,Potency,HaCat [1],1180 nM (active)
same,Potency,KB-3-1,146 nM (active)
same,Potency,NIH3T3 [2],1.66 µM (active) and 1.64 µM (active)
same,Potency,MCC-13,2350 nM (active)
same,Potency,MCC-26,3720 nM (active)
same,Potency,MKL-2,3720 nM (active)
same,Potency,UISO,235 nM (active)
same,Potency,WaGa,833 nM (active)
same,Potency,C33A,316 nM (active)
C#C[C@]1(O)C=C[C@@H]2[C@@H]3CCC4=CC(=O)CC[C@@H]4[C@H]3CC[C@@]21CC,max response,CRL-7250,-4.4%
same,max response,HEK293,-3.75%
same,outcome,HaCat [1],inactive
same,max response,NIH3T3 [2],-5.86%
same,outcome,HACAT [3],inactive
same,Potency,MCC-13,inactive
same,Potency,MCC-26,inactive
same,Potency,MKL-1,inactive
same,Potency,MKL-2,inactive
same,Potency,UISO,inactive
same,Potency,WaGa,inactive
CCOCCOC(C)=O,max response,CRL-7250,-13%
same,max response,HEK293,-1.29%
same,max response,HaCat [1],-11.2%
same,max response,KB-3-1,-19.2%
same,max response,NIH3T3 [2],-2.47%
same,Potency,MCC-13,inactive
same,Potency,MCC-26,inactive
same,Potency,MKL-1,inactive
same,Potency,MKL-2,inactive
same,Potency,UISO,inactive
same,Potency,WaGa,inactive
same,Potency,C33A,inactive
C=CCON=C(C[C@H]1O[C@@H]2O[C@]3(C)CC[C@@H]4[C@H](C)CC[C@@H]([C@H]1C)[C@@]24OO3)[C@H]1O[C@@H]2O[C@]3(C)CC[C@H]4[C@H](C)CC[C@@H]([C@@H]1C)[C@@]24OO3,Potency,CRL-7250,935 nM (active)
same,Potency,HEK293,235 nM (active)
same,Potency,HaCat [1],2960 nM (active)
same,Potency,KB-3-1,1320 nM (active)
same,Potency,MCC-26,inactive
same,Potency,MKL-1,1180 nM (active)
same,Potency,WaGa,1050 nM (active)
O=[N+]([O-])c1ncc[nH]1,max response,CRL-7250,-4.09%
same,max response,HEK293,-7.79%
same,max response,HaCat [1],-7.46%
same,max response,NIH3T3 [2],-0.757%
same,Potency,MCC-13,inactive
same,Potency,MCC-26,inactive
same,Potency,MKL-1,inactive
same,Potency,MKL-2,inactive
same,Potency,UISO,inactive
same,Potency,WaGa,inactive
C[C@@]12OC(=O)[C@]1([C@@H](O)[C@@H]1C=CCCC1)NC(=O)[C@H]2CCCl,Potency,CRL-7250,209 nM (active)
same,Potency,HEK293,74.3 nM (active)
same,Potency,HaCat [1],16600 nM (active)
same,Potency,KB-3-1,418 nM (active)
same,Potency,MCC-13,3320 nM (active)
same,Potency,MKL-1,1180 nM (active)
same,Potency,MKL-2,526 nM (active)
same,Potency,UISO,1480 nM (active)
same,Potency,WaGa,662 nM (active)
O=C(Nc1ccncc1)C(=O)c1cn(Cc2ccc(Cl)cc2)c2ccccc12,Potency,CRL-7250,296 nM (active)
same,Potency,HEK293,37.2 nM (active)
same,Potency,KB-3-1,46.9 nM (active)
same,Potency,NIH3T3 [2],52.6 nM (active)
CCC(=O)O[C@@H]1C=C2CCC3C(CCC4(C)C3CC[C@@H]4OC(=O)CC)C2CC1 (some centres undefined),max response,CRL-7250,-3.72%
same,max response,HEK293,2.37%
same,max response,HaCat [1],-20.7%
same,outcome,NIH3T3 [2],inactive
same,Potency,MCC-13,inactive
same,Potency,MCC-26,inactive
same,Potency,MKL-1,inactive
same,Potency,MKL-2,inactive
same,outcome,NIH3T3 [4],inactive
same,Potency,UISO,inactive
same,Potency,WaGa,inactive
same,Potency,C33A,inactive
O=C(N[C@@H](COc1ccc2[nH]c(=O)[nH]c2c1)c1ccccc1)c1cccn(Cc2ccc(F)c(F)c2)c1=O,max response,CRL-7250,-47.2%
same,max response,HEK293,-35.2% and -9.78%
same,max response,HaCat [1],-18%
same,max response,KB-3-1,-0.47%
same,max response,NIH3T3 [2],-25.3%
same,Potency,MCC-13,inactive
same,Potency,MCC-26,inactive
same,Potency,MKL-1,inactive
same,Potency,MKL-2,inactive
same,Potency,UISO,inactive
same,Potency,WaGa,inactive
same,Potency,C33A,inactive
C[C@]12CC[C@@H]3[C@@H](CCC4=CC(=O)CC[C@@H]43)[C@@H]1CC[C@@H]2OC(=O)CCc1ccccc1,max response,CRL-7250,1.37%
same,outcome,HEK293,inactive
same,max response,HaCat [1],-22.8%
same,max response,NIH3T3 [2],-6.38%
same,outcome,HEK293T,inactive
same,Potency,MCC-13,inactive
same,Potency,MCC-26,inactive
same,Potency,MKL-1,inactive
same,Potency,MKL-2,inactive
same,Potency,UISO,inactive
same,Potency,WaGa,inactive
CC(=Cc1csc(C)n1)[C@@H]1C[C@H]2O[C@]2(C)CCC[C@H](C)[C@@H](O)[C@@H](C)C(=O)C(C)(C)[C@@H](O)CC(=O)O1,max response,CRL-7250,-93.2%
same,max response,HEK293,-85.5%
same,max response,HaCat [1],-55%
same,Potency,KB-3-1,0.1 nM (active)
same,max response,NIH3T3 [2],-85.8%
same,Potency,MCC-13,inactive
same,Potency,MKL-1,inactive
same,Potency,MKL-2,inactive
same,Potency,WaGa,inactive
Nc1c(Cl)c(Cl)c(Cl)c(Cl)c1Cl,max response,CRL-7250,-6.12%
same,max response,HEK293,-6.61%
same,max response,HaCat [1],-3.9%
same,max response,KB-3-1,-13%
same,max response,NIH3T3 [2],2.9%
same,Potency,MCC-13,inactive
same,Potency,MCC-26,inactive
same,Potency,MKL-1,inactive
same,Potency,MKL-2,inactive
same,Potency,UISO,inactive
same,Potency,WaGa,inactive
same,Potency,C33A,inactive
O=c1cccc2n1CC1CNC[C@H]2C1,max response,CRL-7250,-0.274%
same,max response,HEK293,-2.71%
same,max response,HaCat [1],-12.2%
same,outcome,KB-3-1,inactive
same,max response,NIH3T3 [2],-3.34%
same,Potency,MCC-13,inactive
same,Potency,MCC-26,inactive
same,Potency,MKL-1,14800 nM (active)
same,Potency,MKL-2,2640 nM (active)
same,Potency,UISO,inactive
same,Potency,WaGa,2350 nM (active)
c1ccc2c(CN3CCNCC3)cccc2c1,max response,CRL-7250,-5.13%
same,max response,HEK293,-5.02%
same,max response,HaCat [1],2.18%
same,outcome,KB-3-1,inactive
same,max response,NIH3T3 [2],4.9%
same,Potency,MCC-13,inactive
same,Potency,MCC-26,inactive
same,Potency,MKL-1,inactive
same,Potency,MKL-2,inactive
same,Potency,UISO,inactive
same,Potency,WaGa,inactive
COc1ccc(N(C(=O)Oc2c(C)cccc2C)c2ccnc(Nc3ccc(N4CCN(C)CC4)cc3)n2)c(OC)c1,max response,CRL-7250,-8.13% and -61.8%
same,max response,HEK293,1.61% and -25.7%
same,Potency,KB-3-1,16400 nM (active)
same,max response,KB-3-1,-15.9%
same,Potency,NIH3T3 [2],18700 nM (active)
same,Potency,MKL-1,13200 nM (active)
same,Potency,UISO,inactive
CN[C@@H]1Cc2cccc3[nH]c(=O)n(c23)C1,max response,CRL-7250,-16.3%
same,max response,HEK293,-16.4%
same,max response,KB-3-1,9.87%
same,max response,NIH3T3 [2],3.1%
same,Potency,MCC-13,inactive
same,Potency,MCC-26,inactive
same,Potency,MKL-1,inactive
same,Potency,MKL-2,inactive
same,Potency,UISO,inactive
same,Potency,WaGa,inactive
